Assay results reported in PubChem BioAssay (NCATS).
Inconclusive results are not listed. A call without a number means that no potency is given here. Activity calls are given as the source filed them. The call rests on the fitted dose curve; in most records, active means well fitted curve in the direction sought with a large enough effect; inconclusive means small, poorly fitted or top-dose-only effect, or another doubt; inactive means no such curve, though single readings can be large; an effect the other way counts as inactive or inconclusive.

Key:
[1] = qHTS to identify inhibitors of the type 1 interferon - major histocompatibility complex class I in skeletal muscle: primary screen against the NCATS LOPAC collection (AID 1347405);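 further: lytic HiBiT luminescence reporting HLA-B protein level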; further: potency means the concentration at half of the fitted maximal effect
Method in brief: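 Luminescence from HiBiT fused to endogenous HLA-B in CRISPR-engineered human myoblasts served as the read-out. Cells received 4.0 ng/ml IFN-beta plus compound (seven concentrations, 1:4.3 steps, highest 46 uM final) for 24 hrs before lytic detection.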

[2] = qHTS for inhibitors of adenylyl cyclases using a fission yeast platform: a pilot screen against the NCATS LOPAC library (AID 1347410)
Method in brief: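 S. pombe CHP2027 (AC9-GNAS-PDE4D2) carrying a PKA-repressed fbp1-GFP reporter was exposed to LOPAC compounds (final up to 57 µM) for 18 h at 30C in the dark, in EMM with histidine, lysine and uracil; GFP gain-of-signal read by laser scanning cytometry.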

[3] = Validation qHTS assay for inhibitors of Activation Induced Cytidine Deaminase (AID): UDG Counterscreen signal (AID 1347427); further: potency means the concentration at half of the fitted maximal effect
Method in brief: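 Counterscreen read of UDG activity (2 U/mL, 4/3x) in the FRET deamination format with AID (1 uM, 4/3x), DJC20/DJC23 substrates (250 nM, 4x), 4 h at room temperature. NaOH stop, fluorescence at 560 ex/665 em.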

[4] = qHTS to identify inhibitors of the type 1 interferon - major histocompatibility complex class I in skeletal muscle: primary screen against the NCATS Pharmaceutical Collection (AID 1347407);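 further: luminescence of HiBiT knocked into endogenous HLA-B as interferon-induced MHC class I level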
Method in brief: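 Immortalized human myoblasts (C25cl48) with HiBiT knocked into endogenous HLA-B*08:01 were stimulated with 4 ng/ml IFN-beta and treated with compounds (8-point, 1:5, top 46 uM final) for 24 h at 37 C; HiBiT lytic luminescence read.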

| SMILES | Potency [1] | outcome [2] | Potency [3] | Potency [4] |
| --- | --- | --- | --- | --- |
| COc1cc2c(CCNC(C)=O)c[nH]c2cc1Cl | inactive | inactive | inactive |  |
| NC(=S)c1ccc[n+]([C@@H]2O[C@@H](COP(=O)([O-])OP(=O)(O)OC[C@H]3O[C@@H](n4cnc5c(N)ncnc54)[C@H](OP(=O)(O)O)[C@@H]3O)C(O)C2O)c1 (stereo not given in full) | inactive | inactive | inactive |  |
| Cc1ccc(O)c(N=Nc2ccccc2)n1 | inactive | inactive | inactive |  |
| O=C(O)CNC(=O)C(CS)Cc1ccccc1 (stereo not given) | inactive | inactive | inactive |  |
| Nc1nc(Nc2ccccc2)nc2c1ncn2[C@@H]1O[C@H](CO)[C@@H](O)[C@H]1O | inactive | inactive | inactive |  |
| O=P(O)(O)C(Cl)(Cl)P(=O)(O)O | inactive | inactive | inactive |  |
| Cc1ccc(S(=O)(=O)/C=C/C#N)cc1 | 12.6 µM (active) | inactive | inactive |  |
| O=Nc1ccc2oc(=O)ccc2c1 | inactive | inactive | inactive |  |
| CC1(C)CCC=[N+]1[O-] | inactive | inactive | inactive |  |
| Cn1ncc(S(=O)(=O)Cc2ccccc2)c(Br)c1=O | inactive | inactive | inactive |  |
| CCCCCCCCCCCCCCCC(=O)OC(CC(=O)O)C[N+](C)(C)C (stereo not given) | inactive | inactive | inactive |  |
| Cc1cc(NC(=O)Nc2ccc3c(ccn3C)c2)sn1 | inactive | inactive | inactive |  |
| O=C(O)c1cc([N+](=O)[O-])ccc1NCCCc1ccccc1 | inactive | inactive | inactive |  |
| Cc1cc(NC2CCCCC2)nc(-n2nc(C)cc2C)n1 | inactive | inactive | inactive |  |
| OCC1O[C@H](O)C(Cl)C(O)C1O (stereo not given in full) | inactive | inactive | inactive |  |
| CN1C2CCC1CC(OC(=O)C(O)c1ccccc1)C2 (stereo not given) | inactive | inactive | inactive |  |
| O=C(O)CC[C@@H](C(=O)O)N1C(=O)c2ccccc2C1=O | inactive | inactive | inactive |  |
| COc1cc(C(O)CO)ccc1OS(=O)(=O)O (stereo not given) | inactive | inactive | inactive |  |
| NC(=O)C(=O)O | inactive | inactive | inactive |  |
| CCCCCCCCc1ccc(-c2ccc(C(=O)O)cc2)cc1 | inactive | inactive | inactive |  |
| Clc1ccc(N2CCN(Cc3c[nH]c4ncccc34)CC2)cc1 | inactive | inactive | inactive |  |
| O=[N+]([O-])c1ccc(CSc2ncnc3c2ncn3[C@@H]2O[C@H](CO)[C@@H](O)[C@H]2O)cc1 | inactive | inactive | inactive |  |

| SMILES | Potency [1] | outcome [2] | Potency [3] | Potency [4] |
| --- | --- | --- | --- | --- |
| CNC(=O)[C@H]1O[C@@H](n2cnc3c(NCc4cccc(I)c4)ncnc32)[C@H](O)[C@@H]1O | inactive | inactive | inactive |  |
| C[N+]1(C)CCC(OC(=O)C(c2ccccc2)c2ccccc2)CC1 | inactive | inactive | inactive |  |
| CSc1ccccc1N1CCN(CCCCCC(=O)NC2CCCc3ccccc32)CC1 (stereo not given) | inactive | inactive | inactive |  |
| N#C/C(=C\c1ccc(O)c(O)c1)C(=O)c1ccc(O)c(O)c1 | inactive | inactive | inactive |  |
| NO | inactive | inactive | 56.2 µM (active) |  |
| N[C@@H](CC(=O)O)C(=O)O | inactive | inactive | inactive |  |
| Oc1ccc(C2CNCc3sccc32)cc1O (stereo not given) | inactive | inactive | inactive |  |
| c1ccc(-c2ccccn2)nc1 | inactive | inactive | inactive |  |
| O=C(c1ccc(Cl)cc1)N1CCN(c2ccc([N+](=O)[O-])c3ncccc23)CC1 | inactive | inactive | inactive |  |
| COc1ccccc1CNCCCCCCNCCCCCCCCNCCCCCCNCc1ccccc1OC | inactive | inactive | inactive |  |
| CC1OC1P(=O)(O)O (stereo not given) | inactive | inactive | inactive |  |
| S=C(S)OC1CC2CC1C1CCCC21 (stereo not given) | inactive | inactive | inactive |  |
| CN1[C@@H](CC(=O)c2ccccc2)CCC[C@H]1C[C@H](O)c1ccccc1 | inactive | inactive | inactive |  |
| CN1C2CC(OC(=O)[C@H](CO)c3ccccc3)CC1C1OC12 (stereo not given in full) | inactive | inactive | inactive |  |
| CN(C)CCC(c1ccc(Cl)cc1)c1ccccn1 (stereo not given) | inactive | inactive | inactive |  |
| CO/N=C(\C(=O)N[C@@H]1C(=O)N2C(C(=O)O)=C(COC(C)=O)CS[C@H]12)c1csc(N)n1 | inactive | inactive | inactive |  |
| CN1CCc2ccccc2Cc2[nH]c3ccccc3c2CC1 | inactive | inactive | inactive |  |
| C=CC(N)CCC(=O)O (stereo not given) | inactive | inactive | inactive |  |
| CN(C)C(N)=NCCC[C@H](N)C(=O)O | inactive | inactive | inactive |  |
| CC(=O)/C=C1\C(=O)N(C)c2ccccc21 | 22.4 µM (active) | inactive | inactive |  |
| O=C(O)CCCC[C@@H]1CCSS1 | inactive | inactive | inactive |  |
| CCCC(=O)OC[C@@H](OC(=O)CCC)[C@@H](OC(=O)CCC)[C@H](Cn1c2nc(=O)[nH]c(=O)c-2nc2cc(C)c(C)cc21)OC(=O)CCC |  |  |  | inactive |
